# Tests used:
# Test in all cases: DAPPL (digital affinity profiling via proximity ligation, sequencing); 10 mM Tris-HCl pH 7.5, 50 mM NaCl, 1 mM DTT, 4% glycerol, room temperature, 30 min; GST-TFs on glutathione beads, 16-mer random dsDNA library, 0.1% formaldehyde crosslink after washing; high values mean tight binding
# Conditions in all cases: protein: recombinant; tags: N-terminal GST; dsDNA, one strand shown
# [1] = target: T1, FLI1 (Homo sapiens, UniProt Q01543 1-452)
# T1 sequence: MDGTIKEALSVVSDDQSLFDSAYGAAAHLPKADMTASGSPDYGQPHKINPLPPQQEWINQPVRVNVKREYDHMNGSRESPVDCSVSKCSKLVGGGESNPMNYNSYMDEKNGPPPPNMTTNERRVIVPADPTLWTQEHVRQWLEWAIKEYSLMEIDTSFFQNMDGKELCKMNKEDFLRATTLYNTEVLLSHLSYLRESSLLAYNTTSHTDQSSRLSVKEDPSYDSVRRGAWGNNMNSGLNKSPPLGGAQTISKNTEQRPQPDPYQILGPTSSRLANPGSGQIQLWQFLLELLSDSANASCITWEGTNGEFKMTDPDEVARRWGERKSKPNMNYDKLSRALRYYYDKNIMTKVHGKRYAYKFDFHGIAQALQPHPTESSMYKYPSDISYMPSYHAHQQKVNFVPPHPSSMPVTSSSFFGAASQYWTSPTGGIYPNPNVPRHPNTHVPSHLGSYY
# Method in brief: (§1)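 Human transcription factors were made in yeast as GST fusions, captured on glutathione beads and barcoded with DNA. With a tag-only sample included, the pool was incubated with 200 nmole of a random double-stranded 16-mer DNA library in Tris/NaCl/DTT/glycerol buffer at room temperature for 30 min, then crosslinked with 0.1% formaldehyde after washing, ligated by proximity, amplified and sequenced. For binding signal, each hexamer's read frequency for a factor is divided by its frequency for the tag-only sample.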
# [2] = target: T2, ELK1 (Homo sapiens, UniProt P19419 1-428)
# T2 sequence: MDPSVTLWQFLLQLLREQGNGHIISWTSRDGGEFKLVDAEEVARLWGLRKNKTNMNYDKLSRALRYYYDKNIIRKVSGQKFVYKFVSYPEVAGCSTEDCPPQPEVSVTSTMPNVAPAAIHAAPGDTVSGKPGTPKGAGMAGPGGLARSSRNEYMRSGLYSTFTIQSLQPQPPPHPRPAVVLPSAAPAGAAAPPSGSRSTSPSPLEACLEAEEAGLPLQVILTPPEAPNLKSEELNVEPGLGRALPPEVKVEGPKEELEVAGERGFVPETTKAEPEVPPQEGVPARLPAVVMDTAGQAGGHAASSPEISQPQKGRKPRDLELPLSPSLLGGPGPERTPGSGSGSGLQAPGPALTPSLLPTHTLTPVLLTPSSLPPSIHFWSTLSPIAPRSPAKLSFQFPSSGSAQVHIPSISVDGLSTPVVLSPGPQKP
# Method in brief: as §1
# [3] = target: T3, GABPA (Homo sapiens, UniProt Q06546 1-454)
# T3 sequence: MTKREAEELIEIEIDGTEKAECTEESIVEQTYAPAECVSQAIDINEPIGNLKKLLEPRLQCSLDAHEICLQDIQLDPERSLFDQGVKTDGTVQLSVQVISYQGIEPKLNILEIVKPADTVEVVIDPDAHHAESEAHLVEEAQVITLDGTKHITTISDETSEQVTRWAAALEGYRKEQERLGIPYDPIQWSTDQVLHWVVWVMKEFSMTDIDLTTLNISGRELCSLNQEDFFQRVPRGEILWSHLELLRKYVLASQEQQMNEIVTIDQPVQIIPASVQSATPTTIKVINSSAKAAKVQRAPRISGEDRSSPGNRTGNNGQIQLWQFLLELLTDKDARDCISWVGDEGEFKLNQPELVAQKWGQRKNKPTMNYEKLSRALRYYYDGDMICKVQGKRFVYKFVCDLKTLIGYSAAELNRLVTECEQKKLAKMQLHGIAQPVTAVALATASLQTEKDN
# Method in brief: as §1
# [4] = target: T4, ERG (Homo sapiens, UniProt P11308 1-479)
# T4 sequence: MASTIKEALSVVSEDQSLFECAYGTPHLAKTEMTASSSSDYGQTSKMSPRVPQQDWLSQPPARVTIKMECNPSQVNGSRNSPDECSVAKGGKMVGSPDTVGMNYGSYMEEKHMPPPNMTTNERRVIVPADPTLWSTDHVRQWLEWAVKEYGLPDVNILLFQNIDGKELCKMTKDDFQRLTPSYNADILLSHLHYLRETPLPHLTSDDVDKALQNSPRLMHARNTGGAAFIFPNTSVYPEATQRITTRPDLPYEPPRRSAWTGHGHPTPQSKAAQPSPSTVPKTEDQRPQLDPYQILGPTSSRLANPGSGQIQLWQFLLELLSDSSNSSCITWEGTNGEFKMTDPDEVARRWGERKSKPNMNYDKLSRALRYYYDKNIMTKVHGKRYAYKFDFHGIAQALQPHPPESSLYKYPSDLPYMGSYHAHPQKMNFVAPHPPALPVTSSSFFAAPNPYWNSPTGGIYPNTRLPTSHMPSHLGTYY
# Method in brief: as §1
# [5] = target: ELF1 (Homo sapiens, UniProt P32519 1-619)
# Method in brief: as §1
# [6] = target: T5, EHF (Homo sapiens, UniProt Q9NZC4 1-300)
# T5 sequence: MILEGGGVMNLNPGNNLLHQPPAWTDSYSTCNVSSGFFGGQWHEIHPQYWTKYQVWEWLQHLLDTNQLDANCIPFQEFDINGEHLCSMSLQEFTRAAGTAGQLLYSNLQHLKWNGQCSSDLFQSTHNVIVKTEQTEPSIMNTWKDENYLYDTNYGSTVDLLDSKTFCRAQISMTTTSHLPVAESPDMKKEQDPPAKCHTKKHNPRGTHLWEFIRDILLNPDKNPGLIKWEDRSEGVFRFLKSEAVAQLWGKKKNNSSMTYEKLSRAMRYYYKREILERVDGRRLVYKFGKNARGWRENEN
# Method in brief: as §1
# [7] = target: SPI1 (Homo sapiens, UniProt P17947 1-270)
# Method in brief: as §1
# [8] = target: SPIB (Homo sapiens, UniProt Q01892 1-262)
# Method in brief: as §1
# [9] = target: T6, ELK3 (Homo sapiens, UniProt P41970 1-407)
# T6 sequence: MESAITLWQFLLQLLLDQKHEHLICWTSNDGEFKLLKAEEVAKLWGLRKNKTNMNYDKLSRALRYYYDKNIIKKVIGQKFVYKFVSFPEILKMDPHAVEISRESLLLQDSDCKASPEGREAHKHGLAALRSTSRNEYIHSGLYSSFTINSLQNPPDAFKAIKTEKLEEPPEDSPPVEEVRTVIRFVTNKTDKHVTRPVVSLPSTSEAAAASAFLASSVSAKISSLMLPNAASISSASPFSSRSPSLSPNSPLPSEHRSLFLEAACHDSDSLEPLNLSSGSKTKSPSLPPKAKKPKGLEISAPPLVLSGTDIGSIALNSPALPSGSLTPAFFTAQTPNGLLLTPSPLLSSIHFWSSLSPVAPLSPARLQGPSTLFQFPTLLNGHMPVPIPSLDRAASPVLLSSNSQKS
# Method in brief: as §1
# Chain of ELF1 (P32519 whole entry): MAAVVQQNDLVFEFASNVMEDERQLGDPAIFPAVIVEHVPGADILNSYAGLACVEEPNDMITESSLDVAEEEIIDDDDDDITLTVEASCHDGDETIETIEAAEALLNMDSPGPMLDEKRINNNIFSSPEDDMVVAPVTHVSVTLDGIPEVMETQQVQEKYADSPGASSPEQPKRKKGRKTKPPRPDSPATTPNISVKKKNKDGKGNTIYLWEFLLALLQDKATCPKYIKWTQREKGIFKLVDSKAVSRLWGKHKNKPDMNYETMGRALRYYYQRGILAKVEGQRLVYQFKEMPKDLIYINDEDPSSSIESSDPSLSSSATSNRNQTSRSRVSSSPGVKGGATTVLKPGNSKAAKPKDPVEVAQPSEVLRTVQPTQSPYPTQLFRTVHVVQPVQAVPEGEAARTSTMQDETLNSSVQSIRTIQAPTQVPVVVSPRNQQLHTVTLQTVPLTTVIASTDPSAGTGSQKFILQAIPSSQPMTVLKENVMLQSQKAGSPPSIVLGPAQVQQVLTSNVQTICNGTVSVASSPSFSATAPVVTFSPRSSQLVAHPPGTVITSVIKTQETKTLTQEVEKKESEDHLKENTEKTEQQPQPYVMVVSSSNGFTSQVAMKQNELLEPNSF
# Chain of SPIB (Q01892 whole entry): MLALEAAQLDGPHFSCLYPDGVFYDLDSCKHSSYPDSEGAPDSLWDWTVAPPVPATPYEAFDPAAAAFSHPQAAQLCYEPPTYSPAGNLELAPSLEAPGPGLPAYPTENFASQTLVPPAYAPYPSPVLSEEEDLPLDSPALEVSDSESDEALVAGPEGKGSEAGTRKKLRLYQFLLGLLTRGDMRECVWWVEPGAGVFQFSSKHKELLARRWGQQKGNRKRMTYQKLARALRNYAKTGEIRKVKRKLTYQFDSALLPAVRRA
sequence,measurement,setting,value
TTGCAC,binding signal,[1],"1.3 fold enrichment (6-mer frequency, TF over GST control)"
same,binding signal,[2],"1.32 fold enrichment (6-mer frequency, TF over GST control)"
same,binding signal,[3],"1.27 fold enrichment (6-mer frequency, TF over GST control)"
same,binding signal,[4],"1.27 fold enrichment (6-mer frequency, TF over GST control)"
same,binding signal,[5],"1.28 fold enrichment (6-mer frequency, TF over GST control)"
same,binding signal,[6],"1.21 fold enrichment (6-mer frequency, TF over GST control)"
same,binding signal,[7],"1.26 fold enrichment (6-mer frequency, TF over GST control)"
same,binding signal,[8],"1.16 fold enrichment (6-mer frequency, TF over GST control)"
same,binding signal,[9],"1.34 fold enrichment (6-mer frequency, TF over GST control)"
